The record followed here is PubChem BioAssay (NCI).

Values joined by “and” are separate entries in the source; they are usually repeats but may differ in a detail not shown here. Identical values can stand only once. About 79,000 compounds went through this panel and 15% of them were active in at least one assay; those are over-represented in the sample as a whole. Values without a mark were called inactive. Active and inactive are the calls of the source. Cut-off read from the data, not from the text of the source: active = growth inhibition above about 70%; inactive = the rest. Where a SMILES comes first, the peptide text is derived from it.

A short description of test [1]: NCI Yeast Anticancer Drug Screen. Data for the rad50 strain (AID 155).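 Note: 0% = growth of vehicle-only cultures of the same strain.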 Particulars: S. cerevisiae rad50 strain growth inhibition, hits give high values; at 50.0 µM unless noted. In outline: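 Growth of the mutant yeast was measured after compound exposure and referenced to vehicle-treated cultures.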
Test [2] can be described thus: NCI Yeast Anticancer Drug Screen. Data for the mec2-1 strain (AID 157). The settings on record: S. cerevisiae mec2-1 strain, hits give high values; at 50.0 µM unless noted. The essentials: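 Test agents were screened against the mec2-1 yeast strain, with defined DNA repair or cell cycle alteration. Growth was scored as inhibition against vehicle-only controls.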
The nature of test [3]: NCI Yeast Anticancer Drug Screen. Data for the sgs1 mgt1 strain (AID 161).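 Note: 0% = growth of cultures given vehicle only.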 The settings on record: S. cerevisiae sgs1 mgt1 strain, hits give high values; at 50.0 µM unless noted. In outline:
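Inhibition of yeast growth, normalised to vehicle-treated controls, is reported for a strain bearing genetic alterations in DNA damage repair.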

Test [4] is described as follows: NCI Yeast Anticancer Drug Screen. Data for the cln2 rad14 strain (AID 165).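 Note: 0% = growth equal to vehicle treated cultures.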 The settings on record: S. cerevisiae cln2 rad14 strain, hits give high values; at 50.0 µM unless noted. In outline: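 Growth of compound-exposed yeast (cln2 rad14 genotype) measured and expressed as inhibition relative to vehicle.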
Test [5] in a line: NCI Yeast Anticancer Drug Screen. Data for the bub3 strain (AID 167). The settings on record: S. cerevisiae bub3 mutant strain, hits give high values; at 50.0 µM unless noted. In outline:
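Whole-cell yeast assay. The mutant strain was incubated with compounds, and growth inhibition was determined by comparison with vehicle-treated cells.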

A short description of test [6]: NCI Yeast Anticancer Drug Screen. Data for the mlh1 rad18 strain (AID 175). Particulars: S. cerevisiae mlh1 rad18 strain growth inhibition, hits give high values; at 50.0 µM unless noted. In outline:
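In this whole-cell yeast screen, a strain with altered DNA damage repair is challenged with compound, and its growth is measured against matched vehicle-treated controls.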

Take `CCOCNC(=O)NCC(F)(F)C(F)(F)C(F)(F)C(F)(F)C(F)(F)C(F)(F)C(F)(F)F`: the growth inhibition is -1.55% in test [1]; -21.5% in test [2]; -4.6% in test [3]; -5.5% in test [4]; -1.65% in test [5]; 12.9% in test [6].

As for `Cc1cc(C)c2nccc(NCCCN(C)C)c2c1[N+](=O)[O-]`, the growth inhibition in test [1] is 5.65%; in test [2] it was 5%; in test [3], -1.8%; in test [4] it was 5.35%; in test [5], -10.8%; in test [6], -78.5%.

With `CN=Nc1c(O)[nH]c2ccc(C)cc12`, the growth inhibition in test [1] was -5.25%; in test [2] it was 0.2%; in test [3] it was -8.3%; in test [4], -43.1%; in test [5], -8.15%; in test [6], 2.05%.

With `O=c1c2cc(O)ccc2n2nnc3ccc(NCCNCCO)c1c32`, the growth inhibition in test [1] is -18.4% and -10.8%; in test [2], -16.3% and -12.1%; in test [3] it was -35.1% and -8.7%; in test [4], 18.1% and 16.9%; in test [5], 8.3% and 1%; in test [6], -4.7% and 3.1%.

As for `COC1/C=C/OC2(C)Oc3c(C)c(O)c4c(c3C2=O)C(=O)C([N+](=O)[O-])=C(NC(=O)C(C)=C/C=C\C(C)C(O)C(C)C(O)C(C)C(OC(C)=O)C1C)C4=O` (stereo not given), the growth inhibition in test [1] is 21.7%; in test [2], 10.4%; in test [3], 29.4%; in test [4] it was 19.6%; in test [5], 24.4%; in test [6] it was 29.6%.

As for `C=C1CC2C=CC1C2` (stereo not given), the growth inhibition is 3.65% in test [1]; -25.4% in test [2]; 1.3% in test [3]; 0.25% in test [4]; -15.8% in test [5]; 2.85% in test [6].

Take `O=C1NC(N2CCOCC2)=N/C1=C\c1ccc(Cl)cc1`: the growth inhibition in test [1] is 1.75%; in test [2], 3.6%; in test [3] it was 4.9%; in test [4], -6.25%; in test [5], -11.1%; in test [6] it was -29.9%.

In the case of `Cc1cnc(N)cn1` (tested in a mixture with another compound), the growth inhibition in test [1] is -0.05%; in test [2], -6%; in test [3] it was 1.1%; in test [4], -52.2%; in test [5], 3.4%; in test [6] it was 8.1%.

Regarding `COc1ccccc1C(O)C(C)C` (stereo not given), the growth inhibition in test [1] is -17.6%; in test [2], -11.3%; in test [3] it was 3.9%; in test [4] it was -15.8%; in test [5], -5.25%; in test [6], -24.1%.

For the compound `CCCCCCCCN1CCOCCOCCN(CCCCCCCC)c2nc(Cl)nc(n2)NCCOCCOCCNc2nc(Cl)nc1n2`, the growth inhibition in test [1] was 7.8%; in test [2], -16.1%; in test [3], -21.8%; in test [4], -9.7%; in test [5], -5%; in test [6], 7.7%.

Consider `CCCCCCCCOC(=O)NC1c2ccccc2Oc2c(C)cccc21` (stereo not given), for which the growth inhibition in test [1] is 1.7%; in test [2], 5.9%; in test [3] it was 9.45%; in test [4], -30.1%; in test [5], -3.05%; in test [6] it was 12.9%.

For `CCOC(=O)COc1cc2c(cc1C(CC)c1ccc(OC)cc1)OCO2` (stereo not given), the growth inhibition in test [1] was -14.9%; in test [2], -17.6%; in test [3], -12.1%; in test [4] it was -20.1%; in test [5], 16.4%; in test [6] it was -9.5%.

Take `O=Nc1ccc2ccccc2c1N=Nc1ccccc1C(=O)O`: the growth inhibition in test [1] is 20.5%; in test [2] it was 72.5% (active); in test [3] it was 45.6%; in test [4] it was 14.3%; in test [5] it was 53%; in test [6] it was 35.8%.

Regarding `Cc1ccc(S(=O)(=O)N(CC(=O)c2ccccc2)c2ccc(Br)cc2)cc1`, the growth inhibition is 22.9% in test [1]; 6.6% in test [2]; 26.1% in test [3]; 4.9% in test [4]; 2.05% in test [5]; 16.1% in test [6].

As to `CCOC(=N)C1(O)CCCCC1`, the growth inhibition in test [1] was -9.05%; in test [2], -6.75%; in test [3], -13.4%; in test [4], -5.1%; in test [5], -3.8%; in test [6], 23.6%.

Consider `CC1OC(Cl)CC(NC(=O)C(F)(F)F)C1OC(=O)C(F)(F)F` (stereo not given), for which the growth inhibition is -0.55% in test [1]; -1.7% in test [2]; -5.55% in test [3]; -17.8% in test [4]; 14.2% in test [5]; 13.9% in test [6].

Consider `O=C(F)c1cccc2ccccc12`, for which the growth inhibition is -25.9% in test [1]; -14.7% in test [2]; -1% in test [3]; 7.6% in test [4]; -19.6% in test [5]; -31.3% in test [6].

As to `O=C(Nc1ccc(Cl)c(Cl)c1)Oc1cccc(NC(=S)Nc2ccccc2)c1`, the growth inhibition in test [1] was 36.9%; in test [2], 90.2% (active); in test [3] it was 93% (active); in test [4] it was 91.5% (active); in test [5], 69.8%; in test [6], 94.7% (active).

For `CNC(=O)CNC(=O)C(NC(=O)CNC(=O)C1CCCN1C(=O)C(C)NC(=O)C(NC(C)=O)C(C)C)C(C)C` (stereo not given) (Ac-VAPGVG-NHMe; configuration not given here), the growth inhibition was 0.3% in test [1]; -13.9% in test [2]; 3.55% in test [3]; -6.6% in test [4]; -11.7% in test [5]; -4.75% in test [6].

On to `COc1cc2c(cc1OC)C1CC3(CCN1CC2)CC(=O)NC3=O` (stereo not given), for which the growth inhibition in test [1] is -8.65%; in test [2], -5.5%; in test [3], -4.75%; in test [4] it was -78.8%; in test [5], -11.9%; in test [6], 1.35%.
